Screening data as filed in PubChem BioAssay.
Plk1 PBD FP = Plk1 (human) PBD binding inhibition | AID 693 | Plk1 PBD phosphopeptide binding, fluorescence polarization | inhibition, %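 (tested at about 20 µM)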 | P53350 | 97,000 tested, 0.13% active; in the data active = inhibition above about 34%, passing the limit was not always enough
Target sequence (P53350 whole entry, looked up): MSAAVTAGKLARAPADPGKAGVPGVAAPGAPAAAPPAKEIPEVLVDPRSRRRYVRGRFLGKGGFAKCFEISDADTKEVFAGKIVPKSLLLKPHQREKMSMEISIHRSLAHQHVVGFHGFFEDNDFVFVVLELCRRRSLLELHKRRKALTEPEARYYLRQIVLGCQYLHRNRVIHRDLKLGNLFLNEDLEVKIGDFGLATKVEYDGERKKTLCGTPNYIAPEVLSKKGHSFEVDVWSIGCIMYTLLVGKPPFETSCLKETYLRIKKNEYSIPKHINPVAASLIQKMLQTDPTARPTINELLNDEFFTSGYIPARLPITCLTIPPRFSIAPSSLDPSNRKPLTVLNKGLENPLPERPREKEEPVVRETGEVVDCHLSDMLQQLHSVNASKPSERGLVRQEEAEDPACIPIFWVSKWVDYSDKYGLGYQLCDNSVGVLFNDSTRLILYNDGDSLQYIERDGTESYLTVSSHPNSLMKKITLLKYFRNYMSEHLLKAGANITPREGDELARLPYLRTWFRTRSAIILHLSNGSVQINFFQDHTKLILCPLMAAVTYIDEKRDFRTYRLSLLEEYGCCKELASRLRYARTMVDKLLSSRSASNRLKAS
PLK1 kinase inh = PLK1 (human) kinase inhibition; P53350; recombinant PLK1 kinase, TR-FRET peptide phosphorylation; inhibition, % at 10 µM; 97,000 tested, 0.53% active; AID 619;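 active = inhibition of 50% or more in the single-concentration screen; inactive = inhibition below 50%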
PTPN22 act = LYP (human) phosphatase activation; Q9Y2R2; 96,000 tested, 0.11% active; activation, % at 2 µM; recombinant LYP, DiFMUP fluorescence; 0 = plate median, 100 = signal doubled; AID 697;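 active = activation at 2 µM above a set limit, the mean plus 5 SD, cut at about 37% in these data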
LYP inh 2 = blocks human PTPN22 phosphatase activity. Q9Y2R2. 96,000 tested, 0.21% active. AID 640. recombinant LYP catalytic domain, DiFMUP fluorescence. inhibition, % at 2 µM;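 active = inhibition at 2 µM at or above a set limit, the screen mean plus 3 SD, cut at about 24% in these data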
PLK1 inh conf = confirmation of human PLK1 kinase inhibitors; shares compounds with PLK1 kinase inh; recombinant PLK1 kinase, TR-FRET peptide phosphorylation; inhibition, % at 10 µM; 210 tested, 20% active; AID 744;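 active = inhibition at or above 50% in each of two repeat confirmation tests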
TR-FRET interf = Plk1 assay compound interference counter-screen hit | inhibition (interference), % at 10 µM | 210 tested, under 10 active | Plk1 TR-FRET assay interference, compound added post-reaction | shares compounds with PLK1 kinase inh;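 active = both duplicate runs show 50% or greater inhibition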
Of the large screens only hits and unclear results are named; the others gave an inactive call (follow-up assays come after a bar, where shown). Most compounds without a hit are left out; they make up all but 0.93% or so of the library.

CCNC(=O)n1nccc1C(C)Oc1cccc(C(F)(F)F)c1 (centres undefined)	none
CC(=O)c1cccc(-n2c(CCC(=O)O)ccc2-c2cccs2)c1	none
CCCCCC(C)n1[nH]c(=O)c2c(C)cc(C)nc21 (centres undefined)	PLK1 kinase inh 86 (no result: PTPN22 act, LYP inh 2) | PLK1 inh conf inactive | TR-FRET interf inactive
CC(=O)N(C)c1ccc(NC(=O)c2ccccc2C(=O)O)cc1	none
CN(C)CCNc1oc(COc2ccc(Cl)cc2)nc1C#N	none
CC(=O)Nc1ccc(NS(=O)(=O)c2cn(C)c(=O)n(C)c2=O)cc1	none
O=C(Nc1ccccc1N1CCN(C(=O)c2ccccc2)CC1)c1cc2ccccc2o1	none
CCOCCn1c(CN(Cc2ccccc2)Cc2ccccc2)nc2c1c(=O)n(C)c(=O)n2C	PLK1 kinase inh 72 (no result: PTPN22 act, LYP inh 2) | PLK1 inh conf inactive | TR-FRET interf inactive
Cc1ccc(C(=O)C(NC(=O)c2ccco2)Nc2sc3c(c2C(N)=O)CCCC3)cc1 (centres undefined)	none
Cc1nc(-c2ccc3c(c2)OCO3)cs1	none
Cc1ccc(N(CC(=O)Nc2ccc(C)cc2C)S(=O)(=O)N2CCCC2)cc1	PLK1 kinase inh 88 | PLK1 inh conf inactive | TR-FRET interf inactive
Cc1ccc(C2C(C=Nc3c(C)n(C)n(-c4ccccc4)c3=O)=C(c3ccccc3)Oc3ccccc32)cc1 (centres undefined)	none
CC1CCN(c2ccccc2N)CC1	none
COc1ccc(OCC(=O)Nc2ccc(S(=O)(=O)N3CCOCC3)cc2)cc1	none
CCc1nnc(NC(=O)CSc2nnc(-c3c[nH]c4ccccc34)n2C)s1	none
CCSc1nnc(NC(=O)C(C)C)s1	PLK1 kinase inh 71 (no result: PTPN22 act, LYP inh 2) | PLK1 inh conf inactive | TR-FRET interf inactive
COc1ccccc1Nc1nc(N)nc(CN2CCOCC2)n1	PLK1 kinase inh 72 (no result: PTPN22 act, LYP inh 2) | PLK1 inh conf inactive | TR-FRET interf inactive
O=C(NCc1ccco1)c1cccs1	none
N#Cc1c(-c2ccc3c(c2)OCO3)csc1N	PLK1 kinase inh 72 | PLK1 inh conf 66 | TR-FRET interf inactive
O=C(CSc1nc(-c2ccccc2)cc(=O)[nH]1)Nc1ccccn1	none
CCCCc1nc2n[nH]c(N)c2c2c1CSC(C)(C)C2	PLK1 kinase inh 70 | PLK1 inh conf inactive | TR-FRET interf inactive
[O-][N+]12CCN(CC1)c1ccccc12	PLK1 kinase inh 77 | PLK1 inh conf inactive | TR-FRET interf inactive
Cc1[nH]nc2c1C1(CCN(Cc3ccccc3)CC1)C(C#N)=C(N)O2	PLK1 kinase inh 72 | PLK1 inh conf 70 | TR-FRET interf inactive
O=C(CSCc1ccc(F)cc1)N1CCOCC1	PLK1 kinase inh 115 | PLK1 inh conf inactive | TR-FRET interf inactive
O=C(CSCc1ccc(Br)cc1)N1CCOCC1	none
Cn1c(SCc2cccnc2)nnc1-c1c[nH]c2ccccc12	PLK1 kinase inh 74 (no result: PTPN22 act, LYP inh 2) | PLK1 inh conf inactive | TR-FRET interf inactive
CCCCN(C)C(=O)c1sc2ncn(CC)c(=O)c2c1C	none
CC(=O)N1CCc2cc(C(=O)CN3CCC(C)CC3)ccc21	PLK1 kinase inh 82 (no result: PTPN22 act, LYP inh 2) | PLK1 inh conf inactive | TR-FRET interf inactive
COCCn1c(C)cc(C(=O)CSc2nnc3ccccn23)c1C	PLK1 kinase inh 72 (no result: PTPN22 act, LYP inh 2) | PLK1 inh conf inactive | TR-FRET interf inactive
O=C(O)CCc1ccc(-c2cccs2)n1-c1ccc(C(=O)O)cc1	PLK1 kinase inh 96 (no result: PTPN22 act, LYP inh 2) | PLK1 inh conf inactive | TR-FRET interf inactive
CCN(CC)S(=O)(=O)c1ccc(C(=O)OCCN2C(=O)CCC2=O)cc1	PLK1 kinase inh 74 (no result: PTPN22 act, LYP inh 2) | PLK1 inh conf inactive | TR-FRET interf inactive
CCN1CCN(CC(=O)Nc2ccc(C)cc2C)C(=O)C1=O	none
CCOC(=O)c1c(-c2ccncc2)csc1N	PLK1 kinase inh 70 | PLK1 inh conf 66 | TR-FRET interf inactive
COc1cc(OC)c(C2N(c3ccccn3)C(=O)C3CCCN32)cc1OC (centres undefined)	none
CN1CCN(S(=O)(=O)c2ccc(Br)c3nsnc23)CC1	none
CCc1cccc(OCC(=O)Nc2ccc(S(=O)(=O)Nc3onc(C)c3C)cc2)c1	PLK1 kinase inh 75 (no result: PTPN22 act, LYP inh 2) | PLK1 inh conf inactive | TR-FRET interf inactive
CCn1c(SC)nnc1-c1c[nH]c2ccccc12	PLK1 kinase inh 77 (no result: PTPN22 act, LYP inh 2) | PLK1 inh conf inactive | TR-FRET interf inactive
Cc1ccnc(NC2OC(=O)c3ccccc32)c1 (centres undefined)	none
COc1ccc(F)cc1S(=O)(=O)N1CC(C)CC(C)C1 (centres undefined)	none
Cc1ccccc1CN(c1ccc(C(=O)Nc2ccccc2C(=O)NCc2ccco2)cc1)S(C)(=O)=O	none
CC(=O)N1CCc2cc(C(=O)CN3CCN(C(=O)c4ccco4)CC3)ccc21	PLK1 kinase inh 70 (no result: PTPN22 act, LYP inh 2) | PLK1 inh conf inactive | TR-FRET interf inactive
CC(C)OC(=O)C1C2C=CC3(CN(C(C)c4ccc(Br)cc4)C(=O)C13)O2 (centres undefined)	PLK1 kinase inh 74 (no result: PTPN22 act, LYP inh 2) | PLK1 inh conf inactive | TR-FRET interf inactive
Cc1nnc(NC(=O)CSCc2ccccc2)s1	none
CCn1c(SCc2ccc(C(=O)OC)o2)nnc1-c1c[nH]c2ccccc12	PLK1 kinase inh 73 (no result: PTPN22 act, LYP inh 2) | PLK1 inh conf inactive | TR-FRET interf inactive
Nc1nc2ccc([N+](=O)[O-])c(N)c2s1	PLK1 kinase inh 76 | PLK1 inh conf 75 | TR-FRET interf inactive
O=C(CSc1n[nH]c(-c2ccc(Cl)cc2Cl)n1)Nc1ccccn1	PLK1 kinase inh 78 | PLK1 inh conf 74 | TR-FRET interf inactive
COCCn1c(SC)nnc1-c1c[nH]c2ccccc12	PLK1 kinase inh 73 (no result: PTPN22 act, LYP inh 2) | PLK1 inh conf inactive | TR-FRET interf inactive
O=C(c1ccc(F)cc1)N1CCN(c2cc(=O)[nH]nc2-c2ccccc2)CC1	PLK1 kinase inh 125 | PLK1 inh conf inactive | TR-FRET interf inactive
Cc1ccccc1-c1nc(-c2cccnc2)no1	PLK1 kinase inh 96 | PLK1 inh conf inactive | TR-FRET interf inactive
O=c1[nH]cnc2sc(-c3ccccc3)cc12	PLK1 kinase inh 78 | PLK1 inh conf 68 | TR-FRET interf inactive
Cc1nnc(NC(=O)c2ccc3c(c2)C(=O)N(CC2CCCO2)C3=O)s1 (centres undefined)	none
N#Cc1cc(-c2ccccc2)cnc1Cl	none (no result: PTPN22 act, LYP inh 2)
Cc1cc2c(ccc3[nH]onc32)n1	PLK1 kinase inh 72 | PLK1 inh conf inactive | TR-FRET interf inactive
CCCCn1c(CN(Cc2ccccc2)Cc2ccccc2)nc2c1c(=O)n(C)c(=O)n2C	none
Fc1ccccc1N1CC(c2ccccc2)C(c2cccs2)=N1 (centres undefined)	none
Cc1oc2ncnc(N)c2c1C	PLK1 kinase inh 76 | PLK1 inh conf 68 | TR-FRET interf inactive
Cc1cccc(-n2ncc3c(NCCc4ccc(S(N)(=O)=O)cc4)ncnc32)c1	PLK1 kinase inh 71 (no result: PTPN22 act, LYP inh 2) | PLK1 inh conf inactive | TR-FRET interf inactive
CCCc1cc(C(N)=O)c(NC(=O)c2ccco2)s1	PLK1 kinase inh 127 | PLK1 inh conf inactive | TR-FRET interf inactive
CC(Oc1ccc(Cl)cc1Cl)C(=O)NCCCN1CCOCC1 (centres undefined)	PLK1 kinase inh 74 (no result: PTPN22 act, LYP inh 2) | PLK1 inh conf inactive | TR-FRET interf inactive
COC(=O)c1cc(NC(=O)Nc2ccccc2OC)cc(C(=O)OC)c1	none
Cc1ccc(SCC(=O)Nc2ccccc2C(=O)O)cc1	none
